About 79,000 compounds went through this panel and 15% of them were active in at least one assay; those are over-represented in the sample as a whole. No stated cut-off is given here; in the data, active means growth inhibition above about 70%; inactive means the rest.
How the values were obtained:
[1] = NCI Yeast Anticancer Drug Screen. Data for the rad50 strain (AID 155);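 further: 0% = growth of vehicle-only cultures of the same strain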; details: S. cerevisiae rad50 strain growth inhibition; at 50.0 µM; hits give high values
Summary of the method: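 Genetically altered yeast (DNA repair pathway); compound treatment; growth inhibition vs vehicle ctrl.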

[2] = NCI Yeast Anticancer Drug Screen. Data for the mec2-1 strain (AID 157); details: S. cerevisiae mec2-1 strain, at 50.0 µM, hits give high values
Summary of the method: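 Compounds were applied to mec2-1 yeast cells. Their growth was then compared with that of vehicle-treated cultures to give growth inhibition.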

[3] = NCI Yeast Anticancer Drug Screen. Data for the sgs1 mgt1 strain (AID 161);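 further: 0% = growth of cultures given vehicle only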; details: S. cerevisiae sgs1 mgt1 strain, at 50.0 µM, hits give high values
Summary of the method: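 Growth of a repair-deficient yeast mutant was monitored after compound treatment and expressed as inhibition relative to vehicle-treated cultures.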

[4] = NCI Yeast Anticancer Drug Screen. Data for the cln2 rad14 strain (AID 165);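 further: 0% = growth equal to vehicle treated cultures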; details: S. cerevisiae cln2 rad14 strain, at 50.0 µM, hits give high values
Summary of the method: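 Strain: cln2 rad14 yeast, altered in cell cycle control and DNA damage repair. Read-out: growth inhibition vs vehicle.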

[5] = NCI Yeast Anticancer Drug Screen. Data for the bub3 strain (AID 167); details: S. cerevisiae bub3 mutant strain, at 50.0 µM, hits give high values
Summary of the method: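 Yeast carrying a defined mutation is treated with each compound, and growth is compared with that of vehicle-exposed cells to give inhibition.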

[6] = NCI Yeast Anticancer Drug Screen. Data for the mlh1 rad18 strain (AID 175); details: S. cerevisiae mlh1 rad18 strain growth inhibition; at 50.0 µM; hits give high values
Summary of the method: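 A repair-deficient yeast strain is exposed to test compound, and growth is scored relative to vehicle-treated controls.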

Measured: growth inhibition

COc1ccc(/C=N/N2CCN(/N=C/c3ccc(OC)c(O)c3)CC2)cc1O
inactive: [1] 22.1% | [2] 4.5% | [3] 15.1% | [4] 28.6% | [5] 1.05% | [6] 9.85%

Cc1ncc([N+](=O)[O-])n1CCNS(=O)(=O)CCCn1ccnc1[N+](=O)[O-]
inactive: [1] -4.85% | [2] -17.1% | [3] -18.9% | [4] -25.7% | [5] -18.5% | [6] -58.7%

COC(=O)C1(C)CCCC2(C)C3CC4OC4(C(C)C)CC3(O)CCC12 (stereo not given)
inactive: [1] -4.5% | [2] 6.85% | [3] 4% | [4] -8.4% | [5] -12.1% | [6] 42.1%

Cc1ccc(CCS(=O)(=O)N=[N+]=[N-])cc1
inactive: [1] 1.45% | [2] -11.8% | [3] -8.95% | [4] -53.8% | [5] -20% | [6] -3.4%

COc1cc(/C=C/Cc2cc3c(cc2O)OCO3)cc(OC)c1OC
inactive: [1] 0.7% | [2] -15.6% | [3] 0.55% | [4] -21.6% | [5] -1.9% | [6] 0.75%

CC(=O)C1=C2CCC3C(CCC4CC(O)CCC43C)C2CC1 (stereo not given)
inactive: [1] -3.95% | [2] -3.35% | [3] 10.9% | [4] -9.45% | [5] -8% | [6] 11.2%

COC(=O)C(CC(=O)c1cc2c(cc1I)OCO2)Cc1cc(OC)c(OC)c(OC)c1I (stereo not given)
inactive: [1] -22.9% | [2] -28.8% | [3] -29.8% | [4] -1.65% | [5] -2.45% | [6] -24.9%

Oc1ccc2ccccc2c1C(c1cccc2ccccc12)N1CCCCC1 (stereo not given)
inactive: [1] 16.1% | [2] 1.4% | [3] 9.7% | [4] 3.2% | [5] 16.1% | [6] 53.8%

CCCCCCCCCCCCCCCCCC#N
inactive: [1] 36.7% | [2] 20.6% | [3] -2.9% | [4] -52.1% | [5] 5.5% | [6] 39.9%

COC(=O)C1=CO[C@@H](C)[C@@H]2CN3CCc4c([nH]c5ccc(OC)cc45)[C@@H]3C[C@H]12
inactive: [1] 8.9% | [2] -19.9% | [3] -24.9% | [4] -18.6% | [5] -2.9% | [6] -16.4%

CC(=O)Oc1ccc(C(=O)c2ccc(OC(C)=O)cc2)cc1
inactive: [1] -7.5% | [2] -16.6% | [3] 6.25% | [4] -22.4% | [5] -4.45% | [6] 22.2%

C#CC(C)(C)OC(=O)Nc1ccc(Cl)cc1
inactive: [1] 27.4% | [2] 16.2% | [3] -0.35% | [4] -44.2% | [5] 7.9% | [6] 13.1%

CC12CCC(=O)C=C1CCC1C2C(=O)CC2(C)C1CCC2(O)C(=O)Cn1c(=O)[nH]cc(F)c1=O (stereo not given)
inactive: [1] 5.95% | [2] -5.8% | [3] 3.55% | [4] 5.65% | [5] -0.85% | [6] 2.3%

c1ccc(-c2c(-c3cccs3)[nH]c(-c3cccs3)c2-c2ccccn2)nc1
inactive: [1] -6.7% | [2] 17.1% | [3] 45.7% | [4] -29.4% | [5] -6.6% | [6] -57%

CS[C@]12C(=O)C[C@@]3(C)[C@@H](CC[C@]3(O)C(=O)CO)[C@@H]1CCC1=CC(=O)CC[C@@]12C
inactive: [1] -2.2% | [2] -24% | [3] -15.9% | [4] 28.7% | [5] -54.8% | [6] -20.4%

CCOC(=O)CSc1ccnc(=O)[nH]1
inactive: [1] -9.25% | [2] -8.9% | [3] -5.35% | [4] 0.1% | [5] -16% | [6] -31.8%

CC1CCc2[nH]nc(CC3CC(=O)NC(=O)C3)c2C1 (stereo not given)
inactive: [1] 15.9% | [2] -2.2% | [3] 10.8% | [4] 27.2% | [5] -7.35% | [6] 3.7%

CCCCOc1ccc(C=Nc2ccc(C)cc2)cc1
inactive: [1] -6.15% | [2] -6.2% | [3] -2.45% | [4] -8.5% | [5] 7.3% | [6] -20.7%

O=CNCC(O)c1ccc2c(c1)[nH]c1ccccc12 (stereo not given)
inactive: [1] 30.6% | [2] -16.2% | [3] -1.45% | [4] -10.3% | [5] 19% | [6] 47.4%

CCNC(=S)Nc1ccc(Cl)cc1
inactive: [1] 27.2% | [2] 40.4% | [3] 39% | [4] -6.1% | [5] 53.4% | [6] 35.8%

— PubChem BioAssay (NCI)
